The results in this text go back to PubChem BioAssay (Tox21).

SMILES strings stand for the structures. Results filed as inconclusive are left out. A call without a number means that no potency is given here. Active and inactive are the calls of the source. Calls follow the shape of the full dose curve.
Potency is read from the fitted curve at half-maximal effect.

Chain of Acetylcholinesterase (Homo sapiens) (P22303 whole entry, looked up): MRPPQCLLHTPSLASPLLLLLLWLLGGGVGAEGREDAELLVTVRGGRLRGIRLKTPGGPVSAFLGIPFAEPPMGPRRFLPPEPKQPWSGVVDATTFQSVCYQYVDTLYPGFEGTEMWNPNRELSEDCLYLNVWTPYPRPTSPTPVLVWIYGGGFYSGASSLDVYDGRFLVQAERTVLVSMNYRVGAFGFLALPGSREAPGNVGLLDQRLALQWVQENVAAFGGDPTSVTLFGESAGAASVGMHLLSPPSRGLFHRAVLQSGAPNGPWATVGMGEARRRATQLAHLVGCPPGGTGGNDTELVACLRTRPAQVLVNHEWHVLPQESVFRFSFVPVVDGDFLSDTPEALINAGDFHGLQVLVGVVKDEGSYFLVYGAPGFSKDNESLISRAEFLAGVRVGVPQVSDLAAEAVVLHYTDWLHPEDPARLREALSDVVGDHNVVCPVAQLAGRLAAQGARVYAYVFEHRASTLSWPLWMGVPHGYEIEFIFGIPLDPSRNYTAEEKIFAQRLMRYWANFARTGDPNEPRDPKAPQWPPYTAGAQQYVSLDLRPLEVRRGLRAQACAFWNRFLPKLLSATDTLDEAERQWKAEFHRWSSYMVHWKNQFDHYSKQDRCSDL

The target of the assay is Acetylcholinesterase (Homo sapiens) (UniProt P22303). In words: Acetylcholinesterase (AChE) small molecule antagonists: colormetric cell-based qHTS assay (AID 1347395). Also: nearly all actives have a fitted effect of over 30% in size. The settings on record: SH-SY5Y cells AChE activity, colorimetric (Ellman); series mostly up to 115 µM. An outline of the steps:
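SH-SY5Y cells attached overnight, exposed to compound 30 min at 37 C, then given DTNB/acetylthiocholine; after 90 min at 37 C, colorimetric thiocholine read gives cellular AChE activity.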
(In qHTS, concentration-response curves come from the screen itself.)
Turning to `COc1cc(OC)c2ccc(=O)oc2c1`, the Potency result was “inactive”.

`CC(C)=CCOc1ccc(/C=C/C(=O)c2ccc(OCC=C(C)C)cc2OCC(=O)O)cc1`: the Potency result is “inactive”. For `CC(N=C(NC#N)Nc1ccncc1)C(C)(C)C` (stereo not drawn), the Potency result is “inactive”.

As to `CC(C)(C)CC(C)(C)c1ccc(OCCO)cc1`, the Potency entry is “inactive”.

As for `CC[C@@]1(c2ccccc2)NC(=O)N(C)C1=O`, the Potency result was “inactive”. `Clc1ccc(C(Cn2ccnc2)OCc2ccc(Sc3ccccc3)cc2)c(Cl)c1` (stereo not drawn): the Potency result was “inactive”. Regarding `CCCCCCCCCCCCCCCCCl`, the activity, negative = inhibition was 0.0979% [at 23.6 µM] (inactive). Consider `NC(=O)c1ccc(N)cc1`, for which the Potency result is “inactive”. The same measure, in the same setting: under `NCc1ccccc1` stands “inactive”; under `O=C(O)CNC(=O)c1ccc([N+](=O)[O-])cc1`, “inactive”. The same measure, in the same setting: to `Oc1ccc(-c2ccc(O)cc2)cc1` belongs “inactive”. On the same count and under the same terms, under `CC(C)OC(=O)c1cc2c(OCC(O)CNC(C)(C)C)cccc2[nH]1` (stereo not drawn) stands “inactive”. Regarding `C[C@@H]1CC[C@H]2C(C)(C)[C@H]3C[C@@]12CC[C@@]3(C)O`, the Potency entry is “inactive”. Same read-out and setting: to `Nc1ccc(NCCO)c([N+](=O)[O-])c1` belongs 35.6 µM (active). Consider `CCOC(=O)CC(C)O` (stereo not drawn), for which the Potency entry is “inactive”. On to `Cc1ccc(=O)n(-c2ccccc2)c1`, for which the Potency result was “inactive”. Consider `CCCCCCCCCCCCCCN(C)C`, for which the activity, negative = inhibition was 0.601% [at 23.6 µM] (inactive).

Turning to `CN(C)CCc1c[nH]c2ccc(CS(=O)(=O)N3CCCC3)cc12`, the Potency entry was “inactive”. The same measure, in the same setting: to `CC(C)(C)c1ccc(C=O)cc1` belongs “inactive”. Turning to `CC(=O)Nc1ccc(S(=O)(=O)Cl)cc1`, the Potency entry is “inactive”.

For `N#CCCOCCC#N`, the Potency result is “inactive”. As for `C=CCOC(=O)COCCC(C)C`, the Potency result was “inactive”. In the case of `COc1ccc2c(c1OC)C(=O)O[C@@H]2[C@H]1c2c(cc3c(c2OC)OCO3)CCN1C`, the Potency result is “inactive”.
